# Results filed as inconclusive are left out. Entries that show only a call come without a potency. Values without a mark were called inactive. Calls of active or inactive are those of the source. Calls follow the shape of the dose curve; as a rule, active = well fitted curve in the direction sought with a large enough effect; inconclusive = small, poorly fitted or top-dose-only effect, or another doubt; inactive = no such curve, though single readings can be large; an effect the other way counts as inactive or inconclusive.
# Legend:
# [1] = molecular target: Rap guanine nucleotide exchange factor 3 (Homo sapiens) (UniProt O95398); experiment: Confirmatory qHTS for antagonist of cAMP-regulated guanine nucleotide exchange factor 3 (EPAC1) (AID 1645880); also: nearly all actives have a fitted effect of over 55% in size; also: potency is read from the fitted curve at half-maximal effect
# Procedure, shortened: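 Released BODIPY-GDP fluoresces less than Rap1-bound BODIPY-GDP; the signal is followed at 480/540 nm at 5-min intervals over 30 min, after 5 min at room temperature. Reactions contain 100 nM EPAC1, 250 nM RAP1B-BODIPY-GDP and 50 uM GDP; results are normalized to ATA and DMSO.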
# [2] = molecular target: Rap guanine nucleotide exchange factor 3 (Homo sapiens) (UniProt O95398); experiment: Confirmatory qHTS for agonist of cAMP-regulated guanine nucleotide exchange factor 3 (EPAC1) (AID 1645881);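 also: EPAC1 catalysed release of BODIPY-GDP from Rap1B seen as fluorescence loss; nearly all actives have a fitted effect of over 75% in size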
# [3] = molecular target: Rap guanine nucleotide exchange factor 4 (Homo sapiens) (UniProt Q8WZA2); experiment: Confirmatory qHTS for agonist of cAMP-regulated guanine nucleotide exchange factor 4 (EPAC2) (AID 1645884);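 also: nucleotide exchange releases bodipy-GDP from Rap1 and this lowers its fluorescence; nearly all actives have a fitted effect of over 65% in size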
# [4] = molecular target: Rap guanine nucleotide exchange factor 4 (Homo sapiens) (UniProt Q8WZA2); experiment: Confirmatory qHTS for antagonist of cAMP-regulated guanine nucleotide exchange factor 4 (EPAC2) (AID 1645885); also: nearly all actives have a fitted effect of over 25% in size; also: potency is read from the fitted curve at half-maximal effect
# [5] = molecular target: Rap guanine nucleotide exchange factor 3 (Homo sapiens) (UniProt O95398); experiment: Counterscreen qHTS for antagonist of cAMP-regulated guanine nucleotide exchange factor 3 (EPAC1) (AID 1645888)
# Procedure, shortened: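 Rap1B–BODIPY-GDP (250 nM) with 50 uM GDP; compounds pin-transferred to 9.74 nM–152 uM final (activator) or from 7.32 nM upwards (inhibitor). Fluorescence Ex/Em 480/540 nm read at 5 and 30 min, then after adding cAMP or buffer, at room temperature.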
# Sequence of Rap guanine nucleotide exchange factor 3 (Homo sapiens) (O95398 whole entry, looked up): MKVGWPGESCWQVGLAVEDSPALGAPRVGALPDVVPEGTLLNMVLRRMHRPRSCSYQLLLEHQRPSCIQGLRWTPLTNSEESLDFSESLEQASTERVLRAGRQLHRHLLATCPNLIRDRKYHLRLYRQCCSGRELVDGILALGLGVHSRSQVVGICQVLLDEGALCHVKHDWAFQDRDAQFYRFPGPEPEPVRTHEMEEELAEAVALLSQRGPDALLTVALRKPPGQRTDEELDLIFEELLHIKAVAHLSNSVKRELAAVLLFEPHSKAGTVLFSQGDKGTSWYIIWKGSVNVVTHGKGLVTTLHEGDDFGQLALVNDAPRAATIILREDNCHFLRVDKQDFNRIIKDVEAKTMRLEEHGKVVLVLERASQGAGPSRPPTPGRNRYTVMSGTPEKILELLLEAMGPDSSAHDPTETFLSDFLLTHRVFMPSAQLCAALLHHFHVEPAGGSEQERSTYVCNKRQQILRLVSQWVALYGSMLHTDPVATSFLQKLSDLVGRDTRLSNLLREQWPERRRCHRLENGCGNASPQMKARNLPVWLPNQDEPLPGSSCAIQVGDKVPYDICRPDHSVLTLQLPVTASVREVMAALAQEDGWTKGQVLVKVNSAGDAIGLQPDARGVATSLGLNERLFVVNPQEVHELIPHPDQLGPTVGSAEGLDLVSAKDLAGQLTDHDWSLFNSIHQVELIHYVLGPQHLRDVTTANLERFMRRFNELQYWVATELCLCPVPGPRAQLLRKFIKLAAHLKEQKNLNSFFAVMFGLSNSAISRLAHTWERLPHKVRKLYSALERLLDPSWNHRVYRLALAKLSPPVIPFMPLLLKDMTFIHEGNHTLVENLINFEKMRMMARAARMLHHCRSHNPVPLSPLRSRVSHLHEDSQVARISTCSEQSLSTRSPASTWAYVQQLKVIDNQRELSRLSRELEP
# Sequence of Rap guanine nucleotide exchange factor 4 (Homo sapiens) (Q8WZA2 whole entry, looked up): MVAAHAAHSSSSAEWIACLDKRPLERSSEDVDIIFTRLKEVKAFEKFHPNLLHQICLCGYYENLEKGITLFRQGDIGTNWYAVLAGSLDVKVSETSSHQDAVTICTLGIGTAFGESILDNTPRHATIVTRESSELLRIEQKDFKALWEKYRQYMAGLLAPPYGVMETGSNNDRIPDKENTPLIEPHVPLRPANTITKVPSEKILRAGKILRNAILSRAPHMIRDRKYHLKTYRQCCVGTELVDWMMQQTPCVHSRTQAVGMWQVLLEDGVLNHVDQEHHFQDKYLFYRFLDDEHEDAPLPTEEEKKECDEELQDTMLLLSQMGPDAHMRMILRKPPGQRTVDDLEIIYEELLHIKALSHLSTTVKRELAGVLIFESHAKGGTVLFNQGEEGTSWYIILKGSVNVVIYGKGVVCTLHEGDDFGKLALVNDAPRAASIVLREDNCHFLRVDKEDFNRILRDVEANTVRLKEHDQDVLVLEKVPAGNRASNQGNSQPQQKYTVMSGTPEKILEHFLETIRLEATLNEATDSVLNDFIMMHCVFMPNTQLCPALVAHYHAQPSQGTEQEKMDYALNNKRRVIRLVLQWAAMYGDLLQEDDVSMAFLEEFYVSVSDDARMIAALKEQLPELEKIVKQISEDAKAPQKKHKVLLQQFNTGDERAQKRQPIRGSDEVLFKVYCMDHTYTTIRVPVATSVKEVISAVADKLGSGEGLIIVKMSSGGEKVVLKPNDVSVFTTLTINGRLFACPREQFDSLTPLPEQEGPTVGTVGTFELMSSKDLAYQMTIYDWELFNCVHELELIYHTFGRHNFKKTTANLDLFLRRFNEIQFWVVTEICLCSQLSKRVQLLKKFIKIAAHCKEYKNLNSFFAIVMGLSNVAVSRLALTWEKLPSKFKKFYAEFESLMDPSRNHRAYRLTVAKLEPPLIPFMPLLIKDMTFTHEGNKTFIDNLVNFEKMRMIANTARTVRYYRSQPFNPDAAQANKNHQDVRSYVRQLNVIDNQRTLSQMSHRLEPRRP
Compound,Potency [1],Potency [2],Potency [3],Potency [4],Potency [5],activation [3],"activity change, negative = inhibition [5]"
Cn1nc(-c2ccccn2)nc2c(=O)n(C)c(=O)nc1-2,1.69 µM (active),inactive,inactive,inactive,inactive,–,–
COc1cccc(Cn2c(=O)cc(C)c3c(C)nn(C)c32)c1,inactive,inactive,inactive,inactive,inactive,–,–
Clc1cccc(Cl)c1C1Nc2cccc3cccc(c23)N1,inactive,inactive,inactive,inactive,inactive,–,–
Cc1ccc(Cl)c2sc(N3CCN(C(=O)c4ccco4)CC3)nc12,inactive,inactive,–,inactive,–,"3.67% [at 17.1 µM, percent relative to cAMP agonist control]",-12.9% [at 30.8 µM]
CC1=Nc2ccccc2/C1=C/c1sc(=S)n(-c2cccc(C(=O)O)c2)c1O,44.7 µM (active),inactive,–,inactive,–,"2.42% [at 17.1 µM, percent relative to cAMP agonist control]",11.8% [at 30.8 µM]
COc1ccccc1-c1ccc(Nc2cccc(C(F)(F)F)c2)nn1,inactive,inactive,inactive,inactive,inactive,–,–
CC1(C(=O)NS(=O)(=O)c2cccs2)CCN1C(=O)C1(c2ccc(Cl)cc2)CCC1 (stereo not given),15.8 µM (active),inactive,–,inactive,–,"1.54% [at 17.1 µM, percent relative to cAMP agonist control]",-14.6% [at 30.8 µM]
NC(=O)c1cc2ccccc2o/c1=N\NC(=O)c1ccncc1,inactive,inactive,–,inactive,–,"1.92% [at 17.1 µM, percent relative to cAMP agonist control]",-2.29% [at 30.8 µM]
O=C(Nc1cccc(Cl)c1)N(Cc1nc2ccccc2c(=O)[nH]1)Cc1cccs1,inactive,inactive,–,inactive,–,"5.3% [at 17.1 µM, percent relative to cAMP agonist control]",2.45% [at 30.8 µM]
COc1ccc2cc3[n+](cc2c1O)CCc1cc2c(cc1-3)OCO2,19 µM (active),inactive,inactive,inactive,inactive,–,–
Cc1ccc(S(=O)(=O)N2CCCCC2c2cccnc2)c(C)c1C (stereo not given),inactive,inactive,–,inactive,–,"14.9% [at 17.1 µM, percent relative to cAMP agonist control]",2.73% [at 30.8 µM]
COC(=O)CSc1nc2sc3c(c2c(=O)n1-c1ccc(OC)cc1)CCN(C)C3,inactive,inactive,inactive,inactive,inactive,–,–
CNc1ccc(Br)cc(C(=O)/C=C/c2ccc(Cl)cc2Cl)c1=O,12 µM (active),inactive,inactive,inactive,inactive,–,–
COc1ccc(C(=O)Nc2ccc(-c3cc4ccccc4oc3=O)c(C)c2)cc1OC,inactive,inactive,inactive,inactive,inactive,–,–
COC(=O)[C@@H]1C[C@@H](c2ccccc2)[C@H](C)C1(C)C,inactive,inactive,inactive,inactive,inactive,–,–
O=C(O)c1[nH]c2ccccc2c1C(c1cc(Br)ccc1O)c1c(C(=O)O)[nH]c2ccccc12,39.8 µM (active),inactive,–,inactive,–,"11.5% [at 17.1 µM, percent relative to cAMP agonist control]",-16.3% [at 30.8 µM]
O=C(O)CCn1cc(/C=C2\NC(=S)N(c3ccccc3)C2=O)c(-c2ccc(Br)cc2)n1,inactive,inactive,inactive,inactive,inactive,–,–
C/C(C/C(C)=C1/SC(=S)NC1=O)=C1\SC(=S)NC1=O,1.69 µM (active),inactive,inactive,21.3 µM (active),inactive,–,–
O=C(NCc1ccccc1)c1ccc2nc(-c3ccco3)c(-c3ccco3)nc2c1,16.9 µM (active),inactive,inactive,inactive,inactive,–,–
O=C(/C=C/c1ccc(Cl)cc1)Nc1nccs1,inactive,inactive,–,inactive,–,"2.3% [at 17.1 µM, percent relative to cAMP agonist control]",-6.03% [at 30.8 µM]
CCN(CCNC(=O)C1CCN(S(=O)(=O)c2cccc3cccnc23)CC1)c1ccccc1,inactive,inactive,inactive,inactive,inactive,–,–
Nc1c(C(=O)Nc2ccc3c(c2)OCCO3)nnn1Cc1cccc(Br)c1,inactive,inactive,–,inactive,–,"11.4% [at 17.1 µM, percent relative to cAMP agonist control]",-24.5% [at 30.8 µM]
CC(=O)N1N=C(N)SC1c1ccc(Cl)c(Cl)c1 (stereo not given),inactive,inactive,–,inactive,–,"-0.153% [at 17.1 µM, percent relative to cAMP agonist control]",-0.904% [at 30.8 µM]
